Data reported in PubChem BioAssay AID1159580 (chemical genetic matrix, 2015).
About 2,000 (36%) of roughly 5,500 compounds were called active. Roughly 18% stayed inconclusive and do not appear here. No stated cut-off is given here; in the data, active means normalized growth mostly below about 0.91 (no sharp cut-off); inconclusive means no clear call, values can overlap the other calls; inactive means mostly above about 0.92. This is one part of the list.

Assay: chemical genetic growth profiling, strain panel (AID 1159580);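 further: tested at 20 µM; growth read once vehicle control cultures reached saturation at 30 °C; 1 = growth at the plate median or of vehicle wells; lower values mean less growth of the strain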
Conditions: growth OD

Measured: normalized growth

NC(=NCCC[C@H](N)C(=O)O)N[N+](=O)[O-]
inactive: S. cerevisiae deletion strains, locus YJL187C, strain SWE1 (second series), hits give low values 0.983 | S. cerevisiae deletion strains, locus YJR043C, strain POL32, hits give low values 0.995 | S. cerevisiae deletion strains, locus YKL009W, strain mrt4, hits give low values 1 | S. cerevisiae deletion strains, locus YKL068W, hits give low values 0.997 | S. cerevisiae deletion strains, locus YKL085W, strain MDH1 (second series), hits give low values 0.982 | S. cerevisiae deletion strains, locus YKL085W, strain MDH1, hits give low values 0.982 | S. cerevisiae deletion strains, locus YKL160W, strain elf1, hits give low values 1.01 | S. cerevisiae deletion strains, locus YKL190W, strain CNB1, hits give low values 0.99 | S. cerevisiae deletion strains, locus YKR001C, strain vps1, hits give low values 0.98 | S. cerevisiae deletion strains, locus YKR026C, strain gcn3, hits give low values 1.01 | S. cerevisiae deletion strains, locus YKR091W, strain srl3, hits give low values 1.02 | S. cerevisiae deletion strains, locus YLL001W, strain dnm1, hits give low values 1.02 | S. cerevisiae deletion strains, locus YLL026W, hits give low values 1.02 | S. cerevisiae deletion strains, locus YLL041C, strain sdh2, hits give low values 1.02 | S. cerevisiae deletion strains, locus YLR027C, strain aat2, hits give low values 1.03 | S. cerevisiae deletion strains, locus YLR039C, strain RIC1, hits give low values 0.971 | S. cerevisiae deletion strains, locus YLR058C, strain SHM2, hits give low values 1.01 | S. cerevisiae deletion strains, locus YLR102C, strain apc9, hits give low values 1.01 | S. cerevisiae deletion strains, locus YLR221C, strain rsa3, hits give low values 0.985 | S. cerevisiae deletion strains, locus YLR258W, strain gsy2, hits give low values 1.02 | S. cerevisiae deletion strains, locus YLR262C, strain YPT6 (second series), hits give low values 1.04 | S. cerevisiae deletion strains, locus YLR262C, strain YPT6, hits give low values 1.06 | S. cerevisiae deletion strains, locus YLR268W, strain sec22, hits give low values 1 | S. cerevisiae deletion strains, locus YLR320W, strain mms22, hits give low values 1.03 | S. cerevisiae deletion strains, locus YLR330W, strain CHS5, hits give low values 1.01 | S. cerevisiae deletion strains, locus YLR342W, strain FKS1 (second series), hits give low values 1.03 | S. cerevisiae deletion strains, locus YLR342W, strain FKS1, hits give low values 1.02 | S. cerevisiae deletion strains, locus YLR357W, strain rsc2, hits give low values 1.06 | S. cerevisiae deletion strains, locus YLR370C, strain arc18, hits give low values 1.02 | S. cerevisiae deletion strains, locus YLR371W, strain rom2, hits give low values 0.997 | S. cerevisiae deletion strains, locus YLR384C, strain iki3, hits give low values 1.03 | S. cerevisiae deletion strains, locus YLR418C, strain cdc73, hits give low values 1.04 | S. cerevisiae deletion strains, locus YML016C, strain PPZ1, hits give low values 1 | S. cerevisiae deletion strains, locus YML032C, strain rad52, hits give low values 0.989 | S. cerevisiae deletion strains, locus YML120C, strain ndi1, hits give low values 1.02 | S. cerevisiae deletion strains, locus YML124C, strain tub3, hits give low values 1 | S. cerevisiae deletion strains, locus YMR058W, strain fet3, hits give low values 1.04 | S. cerevisiae deletion strains, locus YMR078C, strain ctf18, hits give low values 0.997 | S. cerevisiae deletion strains, locus YMR125W, strain sto1, hits give low values 1.01 | S. cerevisiae deletion strains, locus YMR129W, hits give low values 1.02 | S. cerevisiae deletion strains, locus YMR205C, strain PFK2, hits give low values 1.03 | S. cerevisiae deletion strains, locus YMR223W, strain ubp8, hits give low values 1.05 | S. cerevisiae deletion strains, locus YMR231W, strain pep5, hits give low values 1.01 | S. cerevisiae deletion strains, locus YMR307W, strain GAS1, hits give low values 0.982 | S. cerevisiae deletion strains, locus YNL067W, strain RPL9B, hits give low values 0.973 | S. cerevisiae deletion strains, locus YNL071W, strain lat1, hits give low values 1.01 | S. cerevisiae deletion strains, locus YNL128W, strain TEP1, hits give low values 1.01 | S. cerevisiae deletion strains, locus YNL153C, strain GIM3, hits give low values 0.975 | S. cerevisiae deletion strains, locus YNL209W, strain ssb2, hits give low values 1.03 | S. cerevisiae deletion strains, locus YNL233W, strain BNI4, hits give low values 0.968 | S. cerevisiae deletion strains, locus YNL248C, strain rpa49, hits give low values 1.01 | S. cerevisiae deletion strains, locus YNL271C, strain bni1, hits give low values 1.01 | S. cerevisiae deletion strains, locus YNL298W, strain CLA4, hits give low values 1.01 | S. cerevisiae deletion strains, locus YNL307C, strain MCK1, hits give low values 1.01 | S. cerevisiae deletion strains, locus YNL322C, strain KRE1 (second series), hits give low values 1.03 | S. cerevisiae deletion strains, locus YNL322C, strain KRE1, hits give low values 0.994 | S. cerevisiae deletion strains, locus YNR049C, strain mso1, hits give low values 1.02 | S. cerevisiae deletion strains, locus YNR052C, strain pop2, hits give low values 1.01 | S. cerevisiae deletion strains, locus YOL006C, strain TOP1, hits give low values 0.974 | S. cerevisiae deletion strains, locus YOL012C, strain htz1 2.01 | S. cerevisiae deletion strains, locus YOL147C, strain pex11, hits give low values 1 | S. cerevisiae deletion strains, locus YOR001W, strain rrp6, hits give low values 1.04 | S. cerevisiae deletion strains, locus YOR061W, strain CKA2, hits give low values 1 | S. cerevisiae deletion strains, locus YOR069W, strain VPS5, hits give low values 1.01 | S. cerevisiae deletion strains, locus YOR070C, strain gyp1, hits give low values 1.02 | S. cerevisiae deletion strains, locus YOR080W, strain dia2, hits give low values 1.02 | S. cerevisiae deletion strains, locus YOR083W, strain WHI5, hits give low values 1.03 | S. cerevisiae deletion strains, locus YOR106W, strain vam3, hits give low values 1.05 | S. cerevisiae deletion strains, locus YOR136W, strain idh2, hits give low values 0.997 | S. cerevisiae deletion strains, locus YOR144C, strain elg1, hits give low values 1 | S. cerevisiae deletion strains, locus YOR184W, strain ser1, hits give low values 1.02 | S. cerevisiae deletion strains, locus YOR265W, strain rbl2, hits give low values 1.02 | S. cerevisiae deletion strains, locus YOR270C, strain vph1, hits give low values 1.04 | S. cerevisiae deletion strains, locus YOR290C, strain snf2, hits give low values 1.02 | S. cerevisiae deletion strains, locus YOR316C, strain cot1, hits give low values 1.01 | S. cerevisiae deletion strains, locus YPL051W, strain arl3, hits give low values 1.02 | S. cerevisiae deletion strains, locus YPL055C, strain LGE1, hits give low values 0.95 | S. cerevisiae deletion strains, locus YPL078C, strain atp4, hits give low values 1.03 | S. cerevisiae deletion strains, locus YPL106C, strain sse1, hits give low values 1.04 | S. cerevisiae deletion strains, locus YPL240C, strain hsp82, hits give low values 1.01 | S. cerevisiae deletion strains, locus YPL241C, strain CIN2, hits give low values 1 | S. cerevisiae deletion strains, locus YPR119W, strain clb2, hits give low values 0.997 | S. cerevisiae deletion strains, locus YPR141C, strain kar3, hits give low values 0.998 | S. cerevisiae deletion strains, locus YPR163C, strain tif3, hits give low values 0.997 | S. cerevisiae deletion strains, locus YPR167C, strain met16, hits give low values 0.999 | S. cerevisiae deletion strains, strain wtn01, hits give low values 1 | S. cerevisiae strains, strain wild type, hits give low values 1
